Shiga toxin inh: inhibitors of Shiga toxin in Vero cells; Vero cells, Shiga toxin protein synthesis inhibition reporter; inhibition, % at 38.7 µM; hit rate 9.2% among 290,000; in the data active means inhibition mostly above about 28%, no sharp cut-off; inactive means mostly below about 43%
HCMV antiviral: human cytomegalovirus inhibition; hit rate 4.5% among 410,000; activity change, negative = inhibition, % at 57.5 µM; HFF cells, HCMV-luciferase reporter, 72 h; stronger effect = lower value; in the data active means activity change below about -60%; inconclusive means no clear call, values can overlap the other calls; inactive means above about -39%
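Steps: HFFs plated, 16 h 37C; compounds added; HCMV-luciferase added to MOI 1 PFU/cell; 72 h 37C; OneGlo reagent, 5 min room temperature; luminescence read, normalized to controls.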
HCV inhibitor: HCV inhibition; hit rate 3.4% among 340,000; AID 651820; Huh7.5.1 HCVcc-Cre infection, luciferase reporter, 44 h; Potency, µM (titrated, usually from 41.8 µM), actives largely listed as inhibitors
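1,000 cells/well; 4 h culture; + compound; + HCVcc-Cre (~0.5 moi); 44 h; luciferase substrate, RT 15 min; read 15 sec.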
Pf growth 48h: inhibits P. falciparum growth in the first generation, 48 h; P. falciparum luciferase growth in erythrocytes, 48 h; Potency, µM (doses to about 28.7 µM), actives largely listed as inhibitors; hit rate 5.9% among 310,000; AID 504832
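Firefly luciferase activity from engineered P. falciparum reports growth; inhibitors lower the luminescent signal. Cultures contained 2% hematocrit erythrocytes at 0.1% final parasitemia.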
Cycloheximide cs: counter-screen for Shiga toxin inhibitors: cycloheximide protein synthesis inhibition; AID 2314; hit rate 12% among 300,000; max response, %; cell reporter, cycloheximide protein synthesis inhibition counterscreen; in the data active means max response mostly above about 13%, no sharp cut-off; inactive means mostly below about 14%; further: read at 38.3 µM for the half of the compounds with a filed dose
Pf growth 96h: inhibits malaria parasite growth, 96 h | P. falciparum luciferase reporter growth, 96 h | Potency, µM (titrated, usually from 28.7 µM), most hits filed as inhibitors | hit rate 6.9% among 320,000 | AID 504834
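Two-generation exposure (96 h) targets delayed-death phenotype. Reporter parasites carrying integrated firefly luciferase, in red cells at 2% hematocrit and 0.05% parasitemia final, kept at 37 C, 5% CO2; luminescence loss indicates inhibition.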
Each line names hits and unclear results; the compound was inactive in the other large screens. Most compounds without a hit are left out; they make up all but 21% or so of the library. Unless noted, the call rests on the fitted dose curve; in most records, active means well fitted inhibition curve with a large enough effect; inconclusive means small, poorly fitted or top-dose-only effect, or another doubt; inactive means no such curve, though single readings can be large or run the other way.

N#Cc1ccc(CO/N=C/c2ccccc2)cc1	Shiga toxin inh 76.3, Cycloheximide cs 40.9
CCc1nc(SCc2ccc(F)cc2)n[nH]1	Shiga toxin inh 88, Cycloheximide cs 31
COc1ccccc1C=NNc1nc(C)cc(=O)[nH]1	none (no result: Shiga toxin inh, Pf growth 48h, Cycloheximide cs, Pf growth 96h)
Cc1nnc(N2CCN(c3ccccc3F)CC2)c2c1nnn2Cc1ccccc1Cl	none (no result: Shiga toxin inh, HCV inhibitor, Pf growth 48h, Cycloheximide cs, Pf growth 96h)
CCOC(=O)c1c(C)[nH]c(C)c1S(=O)(=O)Nc1ccc(CN2CCCCC2)cc1	Pf growth 48h inconclusive, Pf growth 96h 5.9µM
COC(=O)c1c(NC(=O)CN2CCC3(O)CCCCC3C2c2cc(OC)ccc2OC)sc(C)c1C (stereo not drawn)	HCV inhibitor inconclusive, Pf growth 48h inconclusive, Pf growth 96h 10µM
COC(=O)c1sc(NC(=O)CSc2nnnn2C)nc1C	Shiga toxin inh 121, Cycloheximide cs 29, Pf growth 96h inconclusive
COc1ccccc1CNC(=O)Cn1c(=O)nc(-c2ccccc2F)c2cc(Cl)ccc21	none (no result: Shiga toxin inh, HCV inhibitor, Pf growth 48h, Cycloheximide cs, Pf growth 96h)
CCc1cc(=O)oc2cc(C)cc(OCC(=O)NC(Cc3ccc(Cl)cc3)C(=O)O)c12 (stereo not drawn)	Pf growth 96h inconclusive
CC(C)(C)c1ccc(S(=O)(=O)N2CCc3nc4ccccc4c(C(=O)O)c3C2)cc1	none
CCc1ccccc1NC(=S)N(CCN1CCOCC1)Cc1ccccc1F	Pf growth 96h 10µM
Cc1ccc(CSc2ncn(-c3ccccc3)n2)cc1	Shiga toxin inh 86.3, Cycloheximide cs 36.0, Pf growth 96h inconclusive (no result: Pf growth 48h)
CC(C)(CO)NCc1ccc(Br)cc1	Pf growth 96h inconclusive
Cc1ccsc1CN(C)CC(=O)Nc1ccc([N+](=O)[O-])cc1Cl	HCMV antiviral inconclusive, HCV inhibitor 12.6µM
Cc1ccc(NCCC(=O)c2cccs2)cc1	Shiga toxin inh 80.4, Cycloheximide cs 45.8
CCC(C(=O)NCc1ccco1)n1nc(C)c2c(C)n(-c3ccccc3)nc2c1=O (stereo not drawn)	Pf growth 96h 15µM
O=C(CSc1ccccc1)Nc1ccc(-c2nc3ccccc3[nH]2)cc1	HCV inhibitor inconclusive, Pf growth 48h inconclusive
O=C(CSc1ncn(-c2ccccc2)n1)N1CCN(c2ccccc2)CC1	none
CCN(CC)CCNC(=O)c1ccc(NC(=O)c2ccc(Cl)c(S(=O)(=O)N3CCCCCC3)c2)cc1	HCMV antiviral -60.4, HCV inhibitor 14.1µM, Pf growth 48h 1.65µM
COc1ccccc1/C=N/Nc1nc(C)cc(C)n1	Shiga toxin inh 89, Cycloheximide cs 34
Cc1ccc(SC[C@H](CC(C)C)N2CCN(CCc3ccccc3)CCC2=O)cc1	Shiga toxin inh 42.8, HCV inhibitor inconclusive, Pf growth 48h inconclusive, Cycloheximide cs 52.2, Pf growth 96h inconclusive
CCOC(=O)N1CCN(CC(=O)Nc2sc(CC)cc2C(=O)c2ccc(OC)cc2)CC1	HCV inhibitor inconclusive, Pf growth 48h inconclusive, Pf growth 96h 10.4µM
Cc1ccc2c(c1)/C(=C/c1ccccc1C)C(=O)N2	none
Cc1ccc(-n2c(=O)[nH]cc(C(=O)Nc3ccc4c(c3)OCCO4)c2=O)cc1	none (no result: Pf growth 96h)
O=C(NCCN1Cc2ccccc2C1=O)c1cccs1	Shiga toxin inh 47, Cycloheximide cs 21, Pf growth 96h inconclusive
CC(=O)c1cccc(NC(=O)COC(=O)c2ccccc2C)c1	Shiga toxin inh 110, HCMV antiviral inconclusive, Cycloheximide cs 62
Cc1cc(C)c(C(CC(=O)c2cccs2)C(C#N)C#N)c(C)c1 (stereo not drawn)	Shiga toxin inh 83.7, HCMV antiviral inconclusive, Cycloheximide cs 61.1
O=c1cc(-c2ccc(O)cc2)oc2ccccc12	Shiga toxin inh 55, HCV inhibitor inconclusive, Cycloheximide cs 37
COc1ccc(N2CC(C(=O)N[C@@H](C)C(=O)NC3CCCCC3)CC2=O)cc1 (stereo partly drawn)	none
O=C(Cn1c(=O)n(Cc2ccco2)c(=O)c2ccccc21)Nc1ccc(Cl)cc1Cl	none (no result: Shiga toxin inh, HCV inhibitor, Pf growth 48h, Cycloheximide cs, Pf growth 96h)
Cc1[nH]c2ccccc2c1Cc1n[nH]c(=S)n1C	Pf growth 96h 5.2µM
Cc1ccc(C(=O)CC2(O)C(=O)N(Cc3ccccc3)c3ccc(Br)cc32)cc1 (stereo not drawn)	none (no result: Shiga toxin inh, HCV inhibitor, Pf growth 48h, Cycloheximide cs, Pf growth 96h)
OCCNCCCOc1ccc(Cl)cc1Br	Pf growth 48h inconclusive, Pf growth 96h inconclusive
CCOC(=O)C1(CCCc2ccccc2)CCN(C2CCN(C(C)=O)CC2)CC1	Pf growth 48h inconclusive, Pf growth 96h inconclusive
O=C(Nc1ccc([N+](=O)[O-])cc1)OC1CCS(=O)(=O)C1 (stereo not drawn)	none (no result: Shiga toxin inh, HCV inhibitor, Pf growth 48h, Cycloheximide cs, Pf growth 96h)
COc1ccc(/C=C/C(=O)OCC(=O)Nc2ccc3c(c2)OCO3)cc1	none (no result: Shiga toxin inh, Cycloheximide cs)
O=C(CCN1CCc2ccccc2CC1)c1ccc2c(c1)OCCO2	HCV inhibitor inconclusive (no result: Pf growth 48h)
NNc1nc2c(-c3ccc(Cl)cc3)nnn2c2ccccc12	HCV inhibitor inconclusive, Pf growth 48h inconclusive
Cc1ccc(Cn2c(C(=O)O)c(CNCCc3cccs3)c3ccc(C)cc32)cc1	none (no result: Shiga toxin inh, HCV inhibitor, Pf growth 48h, Cycloheximide cs, Pf growth 96h)
O=C(NCc1ccc(F)cc1)c1cc2c(s1)CS(=O)(=O)C2	Pf growth 96h 6.6µM
O=C(Nc1ccccc1)C1C2CCCCC21 (stereo not drawn)	Shiga toxin inh 65, Cycloheximide cs 22
COc1cc(OC)cc(N2C(=O)N(CC(=O)c3ccc(F)cc3)c3ccccc3S2(=O)=O)c1	none (no result: Shiga toxin inh, HCV inhibitor, Pf growth 48h, Cycloheximide cs, Pf growth 96h)
Cc1ccc(NC(=O)C2CCN(C(=O)c3cnn(-c4ccccc4)c3-n3cccc3)CC2)cc1C	none (no result: Shiga toxin inh, HCV inhibitor, Pf growth 48h, Cycloheximide cs, Pf growth 96h)
O=[N+]([O-])c1ccc(Oc2ccc(S(=O)(=O)Nc3ccccc3)cc2)cc1	HCV inhibitor inconclusive, Pf growth 96h inconclusive (no result: HCMV antiviral)
O=C(c1ccco1)N1CCN(c2ncnc3sc4c(c23)CCC4)CC1	HCMV antiviral -67, HCV inhibitor inconclusive, Pf growth 48h inconclusive
Nc1nc2ccc(Oc3ccccc3)cc2s1	Shiga toxin inh 70, Cycloheximide cs 30 (no result: Pf growth 96h)
CCOC(=O)c1[nH]c(COC(=O)CCOc2ccccc2OC)c(C(=O)OCC)c1C	none
COc1ccc(CCNC(=O)C(=O)NCc2ccccn2)cc1	Pf growth 96h inconclusive
COCCN(C(=O)c1ccc(-c2ccc([N+](=O)[O-])cc2)o1)c1c(N)n(CC(C)C)c(=O)[nH]c1=O	none (no result: Shiga toxin inh, Cycloheximide cs)
O=C(Nc1ccc(S(=O)(=O)N2CCOCC2)cc1)C1CCN(S(=O)(=O)c2ccc(F)cc2)CC1	HCMV antiviral -66, HCV inhibitor inconclusive, Pf growth 48h inconclusive, Pf growth 96h inconclusive (no result: Shiga toxin inh, Cycloheximide cs)
O=C(CCc1nnc(CCCCc2ccccc2)o1)N1CCC(N2CCCC2)CC1	Pf growth 48h inconclusive
N[C@@H](Cc1ccccc1)C(=O)N1CCC(C(=O)NCC(=O)NCC(=O)O)CC1	none

Screening results as filed in PubChem BioAssay.
